Experimental findings from PubChem BioAssay AID652068 (The Scripps Research Institute Molecular Screening Center, 2013) are described below.

The structures appear in SMILES notation. Screen size: about 4,300 compounds; about 4,000 (93%) were called active. The set was probably picked from earlier hits. These entries were drawn from the full list. A number with no mark means an inactive call.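 Rule for the calls: active = inhibition above its plate's cutoff, the mean test-well inhibition plus 3 SD (cut at about 4.8% in these data); inactive = the rest.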

One may read the inhibition as the share of the control response that was lost under treatment.

The nature of the test: displacement of TO-PRO-1 from CAG DNA duplex, counter-screen for rCAG RNA repeat binder project, biochemical, fluorescence, TO-PRO-1 dye, d(CAG) DNA oligo (AID 652068).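 Note: 0% = DNA dye mix with DMSO and 100% = 100 µM mitoxantrone; hits displace the dye from DNA and so lower well fluorescence.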 As to conditions: d(CAG) DNA oligo TO-PRO-1 dye displacement, at 3 µM, active compounds read high. A general note: The purpose of a counterscreen is to sort out artefacts and off-target activity.
As for `O=C(NNC(=S)NC(=O)c1cn(-c2ccccc2)nc1-c1ccccc1)c1ccncc1`, the inhibition is 15.3% (active).
For `Cc1ccc(S(=O)(=O)N2[C@@H](c3ccc(Br)cc3)C(C(=O)O)=C[C@H]2CC2CCCC2)cc1` the value was 34.4% (active).
The value for `Cc1c(C)c2c(OCC(=O)N[C@@H](C(=O)O)c3ccccc3)cc3c(c2oc1=O)CCC(C)(C)O3` was 12.5% (active); that for `CCc1ccc(N2CC(C(=O)Nc3ccc(S(=O)(=O)Nc4nccs4)cc3)CC2=O)cc1` (centres undefined) was 16.7% (active).
For `Cc1sc(NC(=O)c2ccc3ncsc3c2)c(C(N)=O)c1C` the value was 7.12% (active); for `Cc1ccc(NC(=O)CC2S/C(=N/N=C3\CCCc4ccccc43)NC2=O)cc1` (centres undefined), 17.1% (active); for `Cc1cc(NS(=O)(=O)c2ccc(NC(=O)CSc3nnc(-c4ccc(C(C)(C)C)cc4)n3Cc3ccco3)cc2)nc(C)n1`, 4.42% (active).
With `COc1ccc(S(=O)(=O)NC(=O)C2(C)CCN2C(=O)c2ccccc2CCc2ccccc2)cc1` (centres undefined), the inhibition was 6.35% (active).
With `NC(=O)c1c(Nc2nc3c(F)cccc3s2)sc2c1CCCC2`, the inhibition was 14.3% (active).
The value for `COc1cccc2sc(NNC(=O)c3nc4ccccc4s3)nc12` was 42.1% (active); that for `Cc1ccc(-n2c(SCC(=O)Nc3ccc(S(=O)(=O)Nc4nccs4)cc3)nnc2-c2cccnc2)cc1` was 24.7% (active).
For `O=C1c2cccc3cccc(c23)C(=O)N1CCCCCc1n[nH]c(=S)o1`, the inhibition was 6.52% (active).
For `CCOC(=O)c1c(NC(=O)C2CC=CCC2C(=O)O)sc(C)c1CC` (centres undefined) the value was 5.11% (active).
For `Cc1ccc(C(=O)O)cc1-c1ccc(/C=C2\SC(=O)N(CC(=O)Nc3ccc4c(c3)OCO4)C2=O)o1` the value was 59.2% (active); for `COc1ccc(S(=O)(=O)/N=C2\C=C(NS(=O)(=O)c3ccccc3)C(=O)c3ccccc32)cc1`, 56.1% (active); for `CCOC(=O)c1cc2cc(-c3c(C(=O)OCC)oc4cc(O)cc(O)c4c3=O)ccc2o1`, 10.2% (active).
With `Cc1cc(/C=N/Nc2ccc([N+](=O)[O-])cn2)c(C)n1-c1cccc(C(=O)O)c1`, the inhibition is 10.4% (active).
The value for `Cc1ccc([C@@H]2CC=C(C(=O)O)[C@H](c3cccc(Cl)c3)N2S(=O)(=O)c2ccc(C)cc2)cc1` was 41.1% (active).
For `CC(=N\NC(=O)c1cc(Br)ccc1O)/C(=N/O)C(=O)Nc1ccccc1` the value was 3.8%; for `Cc1ccc(-n2ncc3c(Nc4cccc(C(=O)O)c4)ncnc32)cc1`, 4.92% (active).
For `Cc1oc2cc([N+](=O)[O-])c(O)c([N+](=O)[O-])c2c1C(=O)c1ccc(Br)cc1`, the inhibition was 15.8% (active).
The value for `CCN(CC)C(=O)CSC(Nc1cccc(F)c1)=C(C#N)C#N` was 13.2% (active).
The value for `O=C(COc1ccccc1Cl)Nc1ccc(C(=O)c2ccc(C(=O)O)cc2)cc1` was 3.95%; that for `O=C(Nc1nc(-c2ccco2)c(-c2ccco2)s1)c1ccco1` was 16.6% (active).
For `COc1ccc(S(=O)(=O)NCCc2c[nH]c3ccccc23)cc1OC` the value was 0.56%.
For the compound `N#Cc1c(-c2ccccc2)nc(SCc2ccc([N+](=O)[O-])cc2)[nH]c1=O`, the inhibition is 17.4% (active).
Turning to `CC(=O)Nc1ccc(S(=O)(=O)N(CCc2ccccc2)CC(=O)N/N=C/c2ccc(C(=O)O)cc2)cc1`, the inhibition is 5.27% (active).
For `CN1CCN(S(=O)(=O)c2cccc(C(=O)Nc3sccc3C#N)c2)CC1` the value was 7.1% (active).
Regarding `Cc1ccc(OCCC(=O)Nc2ccc(S(=O)(=O)Nc3nccs3)cc2)cc1`, the inhibition was 14.7% (active).
The value for `COc1ccccc1/C=C/C=N/n1c(-c2ccc(Cl)cc2Cl)n[nH]c1=S` was 15.2% (active); that for `Clc1ccccc1CSc1nnc(-c2ccco2)c(-c2ccco2)n1` was 30% (active).
For `Cc1ccc(S(=O)(=O)N2[C@@H](c3ccccc3F)C(C(=O)O)=CC[C@H]2c2ccc(Cl)cc2)cc1` the value was 29.3% (active); for `CN(C(=O)COC(=O)c1cc(-c2ccco2)nc2ccccc12)C1CCS(=O)(=O)C1` (centres undefined), 13.2% (active); for `Cc1ccc(C(=O)Oc2coc(CSc3nnc(NC(=O)c4cccs4)s3)cc2=O)cc1C`, 23.1% (active).
Take `O=C(Nc1nncs1)c1ccccc1NS(=O)(=O)c1cccs1`: the inhibition was 6.44% (active).
For `CCOc1cc(/C=C(\C#N)c2nc(-c3cccs3)c(NC(C)=O)s2)ccc1O` the value was 16.7% (active).
On to `COc1ccc(OC)c(NC(=O)CSc2nc(-c3ccccc3)cc(=O)[nH]2)c1`, for which the inhibition is 5.74% (active).
For `Cc1ccc(S(=O)(=O)Nc2nc3ccccc3s2)cc1[N+](=O)[O-]` the value was 6.62% (active); for `O=C1CC(c2ccccc2)=NN1c1ccc([N+](=O)[O-])cc1`, 14.2% (active); for `Cc1ccccc1OCC(=O)Nc1nnc(S(=O)(=O)N2CCCC2)s1`, 10.8% (active).
Regarding `O=C(N/N=C/c1cc(Cl)cc([N+](=O)[O-])c1O)C(O)(c1ccccc1)c1ccccc1`, the inhibition was 17.8% (active).
The value for `COc1cc(NC(=O)c2ccccc2NS(=O)(=O)c2ccc(Cl)s2)cc(OC)c1` was 46.6% (active); that for `CC(C)c1ccc(Nc2nnc(SCC(=O)c3nnc(-c4ccccc4)o3)s2)cc1` was 27.2% (active); that for `CC(Oc1ccc2c(-c3ccccc3)cc(=O)oc2c1)C(=O)NC(Cc1c[nH]c2ccccc12)C(=O)O` (centres undefined) was 16.9% (active).
The value for `CC[C@@H](C)[C@H](NC(=O)CCc1c(C)c2cc3c4c(oc3c(C)c2oc1=O)CCCC4)C(=O)O` was 14.9% (active).
For `O=C(N[C@@H](Cc1c[nH]c2ccccc12)C(=O)O)OCC1c2ccccc2-c2ccccc21` the value was 23.8% (active); for `Cc1cc2nc(-c3ccco3)c(Cc3cccc(F)c3)n2c(C)c1Br`, 11.8% (active); for `Cc1ccccc1S(=O)(=O)N1[C@@H](c2cccc(Cl)c2)C(C(=O)O)=CC[C@H]1c1ccc(Cl)cc1`, 53.5% (active).
As for `COc1ccc2[nH]c3c(C)c4cc[n+](C)cc4c(C)c3c2c1`, the inhibition is 61.2% (active).
